Data taken from PubChem BioAssay (NCI).
This is part of a sample that, as a whole, favours compounds with a hit. Of some 79,000 tested, about 15% had one in any assay. Unmarked numbers belong to inactive results. Activity calls are given as the source filed them. Rule as the data show it: active = growth inhibition above about 70%; inactive = the rest.

Key:
[1] = NCI Yeast Anticancer Drug Screen. Data for the rad50 strain (AID 155);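 also: 0% = growth of vehicle-only cultures of the same strain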; details: S. cerevisiae rad50 strain growth inhibition, active compounds read high
How it was run: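 Yeast carrying a defined DNA repair defect were exposed to test compounds, and growth was compared with vehicle-treated controls to give percent inhibition.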

[2] = NCI Yeast Anticancer Drug Screen. Data for the mec2-1 strain (AID 157); details: S. cerevisiae mec2-1 strain, active compounds read high
How it was run: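 Cells of the genetically defined mec2-1 yeast strain are incubated with test compound. Inhibition of growth is calculated against vehicle-treated controls.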

[3] = NCI Yeast Anticancer Drug Screen. Data for the sgs1 mgt1 strain (AID 161);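 also: 0% = growth of cultures given vehicle only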; details: S. cerevisiae sgs1 mgt1 strain, active compounds read high
How it was run: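 Inhibition of yeast growth, normalised to vehicle-treated controls, is reported for a strain bearing genetic alterations in DNA damage repair.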

[4] = NCI Yeast Anticancer Drug Screen. Data for the cln2 rad14 strain (AID 165);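 also: 0% = growth equal to vehicle treated cultures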; details: S. cerevisiae cln2 rad14 strain, active compounds read high
How it was run: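 The screen exposed genetically defined yeast (cln2 rad14) to test compounds and scored growth inhibition relative to vehicle-treated controls.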

[5] = NCI Yeast Anticancer Drug Screen. Data for the bub3 strain (AID 167); details: S. cerevisiae bub3 mutant strain, active compounds read high
How it was run: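 Compounds were applied to a genetically altered yeast strain carrying a cell-cycle control defect. Growth inhibition was scored against vehicle-treated controls.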

[6] = NCI Yeast Anticancer Drug Screen. Data for the mlh1 rad18 strain (AID 175); details: S. cerevisiae mlh1 rad18 strain growth inhibition, active compounds read high
How it was run: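 Compound-treated yeast growth, normalised to vehicle controls. Strain bears defined DNA repair mutations.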

[7] = at 5.0 µM (retest, dose inferred, filed as 0.5)
[8] = at 50.0 µM (retest, dose inferred, filed as 5.0)

SMILES	growth inhibition [1, 7] [%]	growth inhibition [1, 8]	growth inhibition ([1]; at 50.0 µM)	growth inhibition [2, 7] [%]	growth inhibition [2, 8]	growth inhibition ([2]; at 50.0 µM)	growth inhibition [3, 7] [%]	growth inhibition [3, 8]	growth inhibition ([3]; at 50.0 µM)	growth inhibition [4, 7] [%]	growth inhibition [4, 8]	growth inhibition ([4]; at 50.0 µM)	growth inhibition [5, 7] [%]	growth inhibition [5, 8]	growth inhibition ([5]; at 50.0 µM)	growth inhibition [6, 7] [%]	growth inhibition [6, 8]	growth inhibition ([6]; at 50.0 µM)
COc1ccc(NC(=O)C(Cc2ccccc2)NC(C)=O)cc1 (stereo unspecified)	9	7%	48.6%	1	-9%	-5.75%	-12	-14%	3.15%	-5	1%	-55.5%	-4	-2%	9.7%	-1	-25%	6.2%
c1ccc2c3ccn4ccc5c6ccccc6[nH]c5c4c-3nc2c1	38	96% (active)	65.3%	28	88% (active)	47.1%	27	93% (active)	47.2%	24	39%	34.1%	29	96% (active)	43.8%	–	–	–
Nc1ccc2c(c1)NCCN2	42	76% (active)	84% (active)	5	17%	32.1%	4	20%	23.5%	3	6%	21.4%	1	18%	18.2%	7	31%	53.4%
CN1CCCC(C(=O)OCC(=O)C2(O)CCC3C4CCC5=CC(=O)CCC5(C)C4C(O)CC32C)C1 (stereo unspecified)	13	11%	29.2%	-5	0%	5%	-7	5%	-11%	3	8%	38.4%	-7	9%	12.4%	-3	35%	42.9%
CCOCCOc1ccc(OCCOCC)cc1	-8	-13%	-1.9%	-8	-13%	-1.7%	-66	-9%	-7%	-4	-10%	37.3%	-8	-4%	-2.95%	–	–	–
CCOC(=O)NN(C(=O)OCC)c1ccc(N=Nc2ccc(OC)cc2)n1C	1	84% (active)	46%	-25	85% (active)	60.8%	-22	87% (active)	70.3% (active)	29	70% (active)	71.5% (active)	-40	78% (active)	74% (active)	–	–	–
CC(=O)OC1=CC2(OC(C)=O)CC(C)(C)C1C1C(=O)C=CC(=O)C12 (stereo unspecified)	8	14%	53.1%	-8	10%	65.3%	0	13%	68.2%	3	-10%	33.9%	4	14%	73.8% (active)	5	21%	17.1%
CCN(CC)CCOC(=O)c1ccc(N=Nc2ccc(O)c3ccccc23)cc1	0	99% (active)	98.8% (active)	4	100% (active)	99.1% (active)	6	99% (active)	99% (active)	6	99% (active)	86.8% (active)	-2	99% (active)	41.1%	-7	99% (active)	99% (active)
N#Cc1c(-c2ccc([N+](=O)[O-])cc2)c(C#N)c(=O)n(NS(=O)(=O)c2ccccc2)c1S	35	91% (active)	51.8%	15	81% (active)	81.6% (active)	17	88% (active)	78% (active)	46	67%	40%	46	87% (active)	61.6%	31	81% (active)	78.8% (active)
CN(C)c1ccc(/C=C(\NC(=O)c2ccccc2)c2nc3ccccc3s2)cc1	35	96% (active)	97.1% (active)	20	97% (active)	97.2% (active)	61	97% (active)	98% (active)	17	95% (active)	97.3% (active)	37	97% (active)	95% (active)	27	96% (active)	97% (active)
